Screening data: PubChem, National Center for Advancing Translational Sciences (NCATS)
Hits are enriched below; roughly 10% of the tested compounds scored in any of these assays.
NIH3T3 tox: Cytotoxic Profiling in NIH 3T3 Cell Line of Diverse Libraries Using Quantitative High-Throughput Screening. Potency, µM (highest dose often 96.7 µM), without a hit: top-dose activity change, negative = cytotoxicity, hits mostly inhibitors. 94,000 compounds, 4.3% hits. NIH 3T3 viability, CellTiter-Glo ATP luminescence, 48-72 h; further: nearly all actives have a fitted effect of over 55% in size
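NIH 3T3 cells at 400 cells/well received 23 nL of compound by pintool and were incubated 48 or 72 h at 37 °C. Viability was read as ATP-coupled CellTiter-Glo luminescence.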
NPR1 antag: Natriuretic polypeptide receptor (hNpr1) antagonism - Primary qHTS. Atrial natriuretic peptide receptor 1 (Homo sapiens), P16066. HEK293 hNpr1 GloSensor cGMP, ANP-stimulated luminescence. Potency, µM (series often up to 46.3 µM), for the others: at the highest dose activity change, negative = inhibition, usual class: inhibitors. 76,000 compounds, 1.6% hits. AID 1347048, 2019; calls by dose curve; further: nearly all actives have a fitted effect of over 60% in size
Target sequence (P16066 whole entry, looked up): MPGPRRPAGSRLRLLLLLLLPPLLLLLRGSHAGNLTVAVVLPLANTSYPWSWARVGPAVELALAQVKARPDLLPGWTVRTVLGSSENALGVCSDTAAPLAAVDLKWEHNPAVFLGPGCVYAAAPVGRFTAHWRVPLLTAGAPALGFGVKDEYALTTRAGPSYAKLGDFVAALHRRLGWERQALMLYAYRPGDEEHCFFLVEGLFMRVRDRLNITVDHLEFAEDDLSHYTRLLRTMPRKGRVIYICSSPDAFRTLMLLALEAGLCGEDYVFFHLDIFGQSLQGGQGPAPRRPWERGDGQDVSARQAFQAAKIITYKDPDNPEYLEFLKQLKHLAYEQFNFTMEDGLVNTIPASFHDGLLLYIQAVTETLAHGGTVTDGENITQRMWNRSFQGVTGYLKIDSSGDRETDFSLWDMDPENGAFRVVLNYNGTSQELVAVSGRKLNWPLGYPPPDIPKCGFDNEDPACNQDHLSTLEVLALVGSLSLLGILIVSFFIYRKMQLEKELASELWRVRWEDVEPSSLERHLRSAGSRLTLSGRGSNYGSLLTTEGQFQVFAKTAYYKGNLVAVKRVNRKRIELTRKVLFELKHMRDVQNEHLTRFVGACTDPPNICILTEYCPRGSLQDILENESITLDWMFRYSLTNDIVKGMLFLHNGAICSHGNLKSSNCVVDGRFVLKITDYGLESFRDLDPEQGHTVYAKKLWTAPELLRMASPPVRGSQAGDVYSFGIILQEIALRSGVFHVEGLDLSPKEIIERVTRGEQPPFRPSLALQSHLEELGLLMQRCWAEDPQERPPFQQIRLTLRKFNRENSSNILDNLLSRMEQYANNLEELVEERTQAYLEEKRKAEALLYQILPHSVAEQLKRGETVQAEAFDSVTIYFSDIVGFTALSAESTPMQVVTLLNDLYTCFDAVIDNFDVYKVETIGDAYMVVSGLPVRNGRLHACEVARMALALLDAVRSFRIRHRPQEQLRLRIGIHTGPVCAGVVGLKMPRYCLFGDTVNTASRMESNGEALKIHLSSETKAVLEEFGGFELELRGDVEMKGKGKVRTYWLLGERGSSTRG
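Compound pre-incubated 30 min at room temperature on GloSensor-loaded HEK293 cells stably carrying hNpr1 and the pGS-40F cGMP biosensor. Stimulation uses hNppA at 0.1 nM final; luminescence is taken at baseline and 20 min post-agonist.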
GPT2 inh: Primary qHTS assay for inhibitors of Glutamate pyruvate transaminase 2 (GPT2) | Alanine aminotransferase 2 (Homo sapiens), Q8TD30 | Recombinant GPT2, coupled pyruvate oxidase/HRP Amplex Red fluorescence | Potency, µM (highest dose often 57.7 µM), for inactives: top-dose activity change, negative = inhibition, usual class: inhibitors | 100,000 compounds, 0.25% hits | AID 1671188, 2021; further: nearly all actives have a fitted effect of over 60% in size
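Fluorescence of coupled pyruvate oxidase/HRP/Amplex Red system (50uM Amplex, 30 min, dark) reports pyruvate formed by GPT2. Enzyme reaction: 10ng/uL GPT2, 2mM L-alanine, 250uM a-KG, 30 min room temperature, pH 7.5; 50uM AOA control.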
HEK293 tox: Cytotoxic Profiling in HEK 293 Cell Line of Diverse Libraries Using Quantitative High-Throughput Screening | HEK 293 viability, ATP luminescence (CellTiter-Glo), 48-72 h | Potency, µM (titrated, usually from 115 µM), for the others: at the top dose activity change, negative = cytotoxicity, usual class: inhibitors | 94,000 compounds, 6.6% hits | AID 1345083, 2018; further: nearly all actives have a fitted effect of over 60% in size
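ATP-coupled CellTiter-Glo luminescence served as viability read-out, recorded 10 min after reagent addition at room temperature. HEK 293 cells, 250 cells/well, had been incubated with pintool-transferred compound for 48 or 72 hr at 37 degree Celsius.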
Luciferase inh: Firefly luciferase inhibition profiling of diverse chemical library using quantitative high-throughput screening | purified P. pyralis luciferase, luminescence, biochemical | 76,000 compounds, 2.5% hits | AID 1347043, 2019 | Potency, µM (highest dose often 115 µM), hits mostly inhibitors | Luciferin 4-monooxygenase (Photinus pyralis), P08659; further: nearly all actives have a fitted effect of over 65% in size
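FLuc 10nM, D-luciferin 10uM, ATP 10uM, Mg acetate 10mM, Tris acetate pH 7.5, Tween/BSA; cpd qHTS; enzyme added last; CCD luminescence.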
* = called active by the depositor; i = inactive; ? = inconclusive; . = no result given; [ ] = remark or other dose. Unless noted, the call rests on the fitted dose curve; in most records, active means well fitted curve in the direction sought with a large enough effect; inconclusive means small, poorly fitted or top-dose-only effect, or another doubt; inactive means no such curve, though single readings can be large; an effect the other way counts as inactive or inconclusive. On the % scale 0 is the no-effect control and ±100 the full control effect; potency means the concentration at half of the fitted maximal effect.

SMILES	NIH3T3 tox	NPR1 antag	GPT2 inh	HEK293 tox	Luciferase inh
Cc1cc(C(F)(F)F)nn1CC(=O)N1CCC2(CC1)CC(CC(=O)NCc1ccccc1)CCO2 (stereo not given)	-16.0%	.	-2.5%	?	.
CNC(=O)[C@H]1CN(C(=O)c2cc(C)oc2C)[C@]2(C)C(=O)N(CC3CC3)c3ccccc3[C@H]12	?	.	i	-7.9%[57.5 µM]	.
Fc1ccc(-c2noc([C@@H]3Cc4nc[nH]c4CN3CCCc3ccccc3)n2)cc1Cl	?	-12.3%	-25.3%	?	?
COc1ccc2nc(CO[C@H]3CN(Cc4ccc(OC)nc4)C[C@H]3F)[nH]c2c1	-17.5%[138 µM]	-0.9%[70.6 µM]	-8.0%[88.5 µM]	-20.2%[172 µM]	i
CC(C)(C)c1cc(CC2(NCc3ccc(OC(F)(F)F)cc3)COC2)no1	112µM*	4.3%[70.6 µM]	?	?	i
Cc1ccc(CC(=O)N2CCC(c3n[nH]c(=O)n3-c3ccc(C)cc3)CC2)cc1	?	-6.7%	i	4.5%	i
COc1ccc(-c2cnc3n[nH]c(-c4ccc(F)cc4C)c3n2)cc1	31.6µM*	-0.9%[70.6 µM]	i	44.7µM*	i
O=C(CCc1nc2ccccc2[nH]1)N1CCCC(Cc2noc(-c3ccccc3)n2)C1 (stereo not given)	?	?	?	22.4µM*	i
COc1ccc(F)cc1-c1cccc(C(=O)NCCNC(=O)c2ccccc2C)c1	?	.	0.6%	?	.
Cc1ccc(C)c(S(=O)(=O)N2CCCC(Cn3c(C4CC4)nc4cccnc43)C2)c1 (stereo not given)	?	-13.5%	2.5%	39.8µM*	i
COc1ccc(Cl)cc1NC(=O)CCC1CCCN(C(=O)c2ccoc2C)C1 (stereo not given)	?	0.2%	-17.8%	31.6µM*	i
Fc1ccc(-c2ccc3ncc(Nc4ccnc(N5CCOCC5)c4)n3n2)cc1	8.91µM*	?	i	31.6µM*	i
CCn1cc(-c2ccc(Cl)cc2)cc1C(=O)NCCN1CCOCC1	?	0.5%	i	?	i
CCCN(CC1CCOC1)C(=O)c1ccc(F)c(Cl)c1 (stereo not given)	2.9%	2.8%	?	-3.8%	i
COc1ccccc1-c1ccc(C(=O)N2CCC(C(=O)NCCc3ccc(Cl)cc3)CC2)cc1	31.6µM*	.	-7.8%	?	.
N#Cc1cccc(CN(Cc2cccc(C#N)c2)[C@@H]2CO[C@H](CNC(=O)c3ccccc3)[C@H]2O)c1	?	0.6%	i	79.4µM*	i
OC(c1ccc2c(c1)CCO2)c1nc(Nc2cccc(C(F)(F)F)c2)n[nH]1 (stereo not given)	?	-8.0%[70.6 µM]	?	70.8µM*	i
COc1ccc(-c2nnc3n2CCN([S+](=O)([O-])c2ccc(C)cc2)C3)cc1	-21.7%	-0.5%	i	?	i
CN1C[C@@H](NS(=O)(=O)c2ccccc2)C[C@H]1c1nc(-c2ccccn2)no1	?	-27.7%[70.6 µM]	0.2%[88.5 µM]	-26.8%[172 µM]	22.4µM*
Cc1ccccc1C(=O)N(C)Cc1ccc(-c2ccccc2)cc1	50.1µM*	?	-2.7%[88.5 µM]	?	i
Cn1ncc2c(C(=O)NCc3ccc(F)c(F)c3)cc(-c3cccc(F)c3)nc21	?	.	.	39.8µM*	.
O=C(c1ccc(OC2CCN(Cc3c[nH]c4ccccc34)CC2)cc1)N1CCCCC1	?	6.7%	-3.9%	22.4µM*	i
CCOC(=O)C(Cc1cccc(N2CCN(C(=O)c3c(Cl)cccc3Cl)CC2)c1F)OC (stereo not given)	?	.	.	79.4µM*	.
CCn1cnnc1-c1nn(C)c2c1CN(C(=O)c1[nH]nc3c1CCc1cc(OC)ccc1-3)CC2	-17.0%	-7.2%	?	-15.0%	i
CC(=O)c1cccc(NC(=O)Cn2c(-c3ccc(F)cc3)nc(C)c(CCO)c2=O)c1	?	-6.1%	?	?	i
SMILES	NIH3T3 tox	NPR1 antag	GPT2 inh	HEK293 tox	Luciferase inh
COc1ccc2c(c1)CCCN2C1CNC1	1.3%[174 µM]	.	?	0.9%[230 µM]	.
CCCC(=O)N1Cc2ccccc2CC2(CCCN(C)C2)C1 (stereo not given)	?	.	i	89.1µM*	.
CNc1nc(Nc2ccc(C(=O)N3CCOCC3)cc2OC)ncc1Cl	.	.	1.8%	.	.
COc1ccc(-c2noc(-c3nc(C(C)C)no3)n2)cc1	-4.9%	-20.3%	i	?	11.2µM*
O=C(NC1CCN(c2cnn(Cc3ccccc3)c(=O)c2)CC1)c1ccoc1	i	2.3%	i	0.6%	i
O=C(NCCCc1ccccc1)[C@@H]1CCCN1c1nccc(Nc2ccccc2Cl)n1	?	.	i	?	.
CCN1c2cc(C(=O)Nc3cccc(C(F)(F)F)c3)ccc2C(=O)N2CCCCCC21 (stereo not given)	?	-15.2%	i	12.6µM*	i
CCn1cc(-c2cc3c(cn2)CN(Cc2cccnc2)CCN3)cn1	1.9%[138 µM]	1.7%[70.6 µM]	2.8%[88.5 µM]	?	63.1µM*
Cc1cccc(S(=O)(=O)N2CCCC(Cn3c(C4CC4)nc4cccnc43)C2)c1 (stereo not given)	?	-14.9%	i	35.5µM*	i
O=C1COc2ccc(OCC3CC3)nc2CN1Cc1ccc(C(F)(F)F)cc1	79.4µM*	-9.1%[70.6 µM]	?	79.4µM*	i
c1cc(-c2cc3c(ccn3Cc3ccncc3)c(N3CCOCC3)n2)c2[nH]ncc2c1	?	-13.4%[70.6 µM]	?	89.1µM*	i
O=C(c1ccccc1F)N1CCC(C(=O)N2CCC(c3nc4ccncc4[nH]3)C2)CC1 (stereo not given)	-9.1%	.	1.2%	0.9%	.
CCC#CCN1CCc2ccccc2N(CC(O)COc2ccc(OC)cc2)CCC1=O (stereo not given)	?	.	-18.6%[27.3 µM]	?	.
COc1ccc(-c2cc(C[C@@H]3CC[C@H](O)[C@@H](CNC4CCN(C)CC4)O3)no2)cc1	?	-24.8%[70.6 µM]	-9.6%[88.5 µM]	?	?
O=C(O)CCC(=O)N1Cc2ccccc2CC2(CCCCN2Cc2ccc(O)cc2)C1 (stereo not given)	i	.	4.0%	i	.
Cn1ncc2c(C(=O)NCc3cccc(C(F)(F)F)c3)cc(-c3cccnc3)nc21	?	.	-7.4%	?	.
CC(C)c1nc2c(c(-c3ccc(O)cc3)n1)CCN(Cc1ccccc1C(F)(F)F)CC2	28.2µM*	?	i	35.5µM*	i
